{"source": "PubChem BioAssay (NCI)", "note": "Where “and” joins values, the source holds several entries; their conditions need not be identical. Equal values may be shown once. Compounds without any hit were thinned out: in the full panel of roughly 83,000, 20% have a hit.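 A percent growth of 40 corresponds to 60% growth inhibition; 0 means no net growth; -100 means all cells died. Active threshold: below 10.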 Calls of active or inactive are those of the source. Where a SMILES comes first, the peptide text is derived from it. [ ]: non-standard residue; d: D form. ξ: configuration not given here. ξV = CC(C)C(N)C(=O)O"}
{"system": "T-47D breast", "assay": "NCI-60 one-dose screen, 48 h (100 = growth as untreated, 0 = no growth, -100 = all killed)", "settings": "0.0025 µM", "procedure": "(§1) Growth inhibition of the T-47D human tumor cell line is measured as a screen for anti-cancer activity. Cells are grown in 96 well plates and exposed to the test compound for 48 hours. Compounds are tested at a single concentration, which is 10^-5 M for most compounds. The reported endpoint is percent growth (GI% or GIPRCNT), where numbers from 0 - 100% represent growth inhibition, and numbers from -100% - 0 represent cell death. For example, a value of 40 represents 60% growth inhibition. A value of 0 means no net growth occurred over the course of the experiment. A value of -40 indicates 40% of cells at the beginning of the experiment died by the end of the experiment. A value of -100 means all cells are dead at the end of the experiment.\n(§2) NCI-60 Human Tumor Cell Lines Screen was performed using the standard one-dose NCI protocol, which is described in more detail at https://dtp.cancer.gov/discovery_development/nci-60/default.htm.\n(§3) Compounds with GIPRCNT values below 10 were considered active. Activity score was based on GIPRCNT using the following formula: […]\n(§4) Score is 0 for GIPRCNT values of 100 or above, 50 for GIPRCNT values of 0, and 100 for GIPRCNT values of -100."}
{"smiles": "COc1cccc2c1C(=O)c1c(O)c3c(c(O)c1C2=O)C[C@@](O)(C(=O)CO)C[C@@H]3OC1CC(N)C(O)C(C)O1", "note": "(stereo not given in full)", "growth": "90.7% (inactive)"}
{"system": "T-47D breast", "assay": "NCI-60 one-dose screen, 48 h (100 = growth as untreated, 0 = no growth, -100 = all killed)", "settings": "1 µM", "procedure": "as §1, §2, §3, §4"}
{"smiles": "COc1cccc2c1C(=O)c1c(O)c3c(c(O)c1C2=O)C[C@@](O)(C(=O)CO)C[C@@H]3OC1CC(N)C(O)C(C)O1", "note": "(stereo not given in full)", "growth": "13.2% (inactive)"}
{"system": "T-47D breast", "assay": "NCI-60 one-dose screen, 48 h (100 = growth as untreated, 0 = no growth, -100 = all killed)", "settings": "2.5 µM", "procedure": "as §1, §2, §3, §4"}
{"smiles": "COc1cccc2c1C(=O)c1c(O)c3c(c(O)c1C2=O)C[C@@](O)(C(=O)CO)C[C@@H]3OC1CC(N)C(O)C(C)O1", "note": "(stereo not given in full)", "growth": "39.5% (inactive)"}
{"system": "T-47D breast", "assay": "NCI-60 one-dose screen, 48 h (100 = growth as untreated, 0 = no growth, -100 = all killed)", "settings": "10 µM", "procedure": "as §1, §2, §3, §4"}
{"smiles": "CN(C)C(=S)SC(=S)N(C)C", "growth": "67% (inactive) and 96.3% (inactive)"}
{"smiles": "CC(=O)Nc1cc(C)ccc1C", "growth": "107% (inactive)"}
{"smiles": "CC[N+](CC)=c1ccc2nc3c(cc(N)c4ccccc43)oc-2c1", "growth": "-44% (active)"}
{"smiles": "O=C(/C=C/c1cccnc1)c1ccccc1", "growth": "86.5% (inactive)"}
{"smiles": "CCCCCCCCCCCCSC(=NC)NC", "growth": "-7.65% (active) and 49.6% (inactive)"}
{"smiles": "Cc1cc(O)c(C(C)C)cc1Cl", "growth": "98.8% (inactive)"}
{"smiles": "CSC1SCC2C(=O)N(C)C(C(C)C)C(=O)OCC(NC(=O)c3cnc4ccccc4n3)C(=O)NC(C)C(=O)N(C)C1C(=O)N(C)C(C(C)C)C(=O)OCC(NC(=O)c1cnc3ccccc3n1)C(=O)NC(C)C(=O)N2C", "note": "(stereo not given)", "growth": "-8.25% (active)"}
{"smiles": "CCN1/C(=C/C=C/C=C/c2sc3ccccc3[n+]2CC)Sc2ccccc21", "growth": "-32.2% (active)"}
{"smiles": "NC1=C(Cl)C(=O)c2ccccc2C1=O", "growth": "86.8% (inactive)"}
{"smiles": "COc1c(O)cc2oc3cc(O)c(CC=C(C)C)c(O)c3c(=O)c2c1CC=C(C)C", "growth": "48% (inactive)"}
{"smiles": "COc1ccc(CC(=O)c2ccc(O)cc2O)cc1", "growth": "182% (inactive)"}
{"smiles": "Nc1nc(=S)c2ncn(C3OC(CO)C(O)C3O)c2[nH]1", "note": "(stereo not given)", "growth": "121% (inactive) and 35.2% (inactive)"}
{"smiles": "CC(C)C(NC(=O)CN)C(=O)O", "note": "(stereo not given) (H-Gly-[ξV]-OH)", "growth": "102% (inactive)"}
{"smiles": "COC(=O)C1C(O)C(C)C(O)C(C)C=C(C)C2=C3C(=C(C)C(=O)c4c(O)c(c(C)c(OC(C)=O)c43)NC(=O)C(C)=C/C=C\\C(C)C(O)C(C)C1O)OCO2", "note": "(stereo not given)", "growth": "117% (inactive)"}
{"smiles": "O=C(/C=C/c1ccccn1)c1ccccc1", "growth": "66.9% (inactive)"}
{"smiles": "COc1cccc2c1C(=O)c1c(O)c3c(c(O)c1C2=O)C[C@@](O)(C(=O)CO)C[C@@H]3OC1CC(N)C(O)C(C)O1", "note": "(stereo not given in full)", "growth": "-11.3% (active)"}
{"smiles": "CCO/C=C1\\SC(=S)N(c2cccc(O)c2)C1=O", "growth": "87.4% (inactive)"}
{"smiles": "CO[C@H](C(=O)[C@@H](O)[C@@H](C)O)[C@@H]1Cc2cc3cc(OC4CC(OC5CC(O)C(O)C(C)O5)C(O)C(C)O4)c(C)c(O)c3c(O)c2C(=O)[C@H]1OC1CC(OC2CC(OC3CC(C)(O)C(O)C(C)O3)C(O)C(C)O2)C(O)C(C)O1", "note": "(stereo not given in full)", "growth": "7.17% (active)"}
{"smiles": "OCC1OC(n2cnc3c(=S)nc[nH]c32)C(O)C1O", "note": "(stereo not given)", "growth": "100% (inactive) and 57.7% (inactive)"}
{"smiles": "CC(C)(C)CC(C)(C)c1ccc(OCCO)cc1", "growth": "105% (inactive)"}
{"smiles": "O=C(Nc1ccc(C(=O)O)c(O)c1)c1ccccc1", "growth": "101% (inactive) and 104% (inactive)"}
{"smiles": "COC1OCC(O)C(O)C1O", "note": "(stereo not given)", "growth": "105% (inactive)"}
{"smiles": "OC(CN1CCCC2CCCCC21)c1cc2ccccc2c2ccccc12", "note": "(stereo not given)", "growth": "14.9% (inactive)"}
{"smiles": "Clc1cc(Cl)c(Cl)nn1", "growth": "79.3% (inactive)"}
{"smiles": "C[n+]1c2cc(N)ccc2cc2ccc(N)cc21", "growth": "-14.1% (active) and -9.22% (active) and -15% (active)"}
{"smiles": "O=C(O)COc1ccc(OCC(=O)O)cc1", "growth": "5.61% (active)"}
{"smiles": "O=c1ccn(C2CC(O)C(COC(c3ccccc3)(c3ccccc3)c3ccccc3)O2)c(=O)[nH]1", "note": "(stereo not given)", "growth": "84.7% (inactive)"}
{"smiles": "CCCCCCCCCCCC[N+](C)(C)Cc1ccccc1", "growth": "14.2% (inactive)"}
{"smiles": "NC(=O)SCC(=O)NNc1ccccc1", "growth": "73.5% (inactive)"}
{"smiles": "NNc1ccc2ccccc2c1", "growth": "70.2% (inactive) and 98.5% (inactive)"}
{"smiles": "COC(=O)C1=COC(C)C2C[n+]3ccc4c([nH]c5ccccc54)c3CC12", "note": "(stereo not given)", "growth": "100% (inactive) and 91.5% (inactive)"}
{"smiles": "Oc1ccc(N=Nc2ccccn2)c(O)c1", "growth": "37.3% (inactive)"}
{"smiles": "Cc1nc(N=C(N)N)nc2ccc3ccccc3c12", "growth": "-10.6% (active)"}
{"smiles": "CCN(CC)c1ccc(NC(C(=O)c2ccccc2)c2ccccc2)cc1", "note": "(stereo not given)", "growth": "8.44% (active)"}
{"smiles": "OCC(O)C(O)C(O)C(/C=N/Nc1ccccc1)=N/Nc1ccccc1", "note": "(stereo not given)", "growth": "57.9% (inactive)"}
{"smiles": "Clc1ccc(/C=C/c2ccccn2)c(Cl)c1", "growth": "47.5% (inactive)"}
{"system": "T-47D breast", "assay": "NCI-60 one-dose screen, 48 h (100 = growth as untreated, 0 = no growth, -100 = all killed)", "settings": "100 µM", "procedure": "as §1, §2, §3, §4"}
{"smiles": "O=c1ccn(C2CC(O)C(COC(c3ccccc3)(c3ccccc3)c3ccccc3)O2)c(=O)[nH]1", "note": "(stereo not given)", "growth": "25.7% (inactive)"}
